Measurements from ChEMBL document CHEMBL3988442, “University of Dundee, Small-Polar-MMV Screening Library” (2021).
In all, about 69,000 compounds went through this assay and about 1,000 (1.4%) showed an effect of 50% or more. Only a selection was taken, and strong results are over-represented in it overall.

Test system: Leishmania donovani
Experiment: Leishmania intramacrophage assay
Assay type: functional, organism-based
Design: scale not given: in the data most compounds retested in dose-response had high values

CCCc1nc(CN(CC)C(=O)c2ccc3ncsc3c2)no1
Percent Effect (30.3 µM, […]): -29.17%

COc1ccc(-c2nccn2CC(O)CN2CCCC2)c(F)c1 (stereo not drawn)
Percent Effect (30.3 µM, […]): 5.05%

COc1ccc2cnn(CC(=O)NC3CCCCC3)c(=O)c2c1OC
Percent Effect (30.3 µM, […]): 14.43%

CNS(=O)(=O)CCn1cc(-c2ccc(OC)c(OC)c2)nn1
Percent Effect (30.3 µM, […]): 27.44%

CCn1cc2c(n1)C(COC)CN(C(=O)COc1ccccc1C)C2 (stereo not drawn)
Percent Effect (30 µM, 30.03 µM): -0.4533%

CC(C)c1ncncc1C(=O)N1CCN(Cc2ccccn2)CC1
Percent Effect (30 µM): 24.52%

NC(=O)c1cccc(OCC(=O)NS(=O)(=O)c2ccc3c(c2)CCC3)c1
Percent Effect (30 µM): 8.199%

Cc1nn(C)c(N2CCOCC2)c1CNC1COc2ccccc2C1 (stereo not drawn)
Percent Effect (30 µM): 6.69%

CC(=O)NCCCc1ncnn1-c1cccc(Cl)c1
Percent Effect (30.3 µM, […]): -4.184%

O=C(NCCC(=O)N1CCCc2ccccc21)c1c(O)cc(F)cc1F
Percent Effect (30 µM, 30.03 µM): 50.32%

O=C(NCC(=O)N1CCCc2ccccc21)c1c(O)cc(F)cc1F
Percent Effect (30 µM): 16.08%

O=C(NCCC(=O)N1CCCc2ccccc21)c1c(F)cccc1F
Percent Effect (30 µM): 15.29%

Cc1ccc(CN2C[C@@H]3[C@@H](C(=O)NCC(C)C)CCS(=O)(=O)[C@@H]3C2)cc1.O=C(O)C(F)(F)F
Percent Effect (30.3 µM, […]): -6.029%

CCc1nnc(SCC(=O)Nc2cc(C(C)(C)C)nn2C)[nH]1
Percent Effect (30.3 µM, […]): 21.82%

CCc1cc(NC2CCN(CC(N)=O)CC2)nc(N2CCCCC2)n1
Percent Effect (30.3 µM, […]): 55.44%

CCc1cc(NC2CCS(=O)(=O)CC2)nc(N2CCCCC2)n1
Percent Effect (30.3 µM, […]): -6.887%

CCc1cc(NCC(N)=O)nc(N2CCCCC2)n1
Percent Effect (30.3 µM, […]): 21.93%

CCc1ccsc1C(=O)N1CCS(=O)(=O)CC1
Percent Effect (30.3 µM, […]): 9.315%

CCc1ccsc1C(=O)N1CCN(C(=O)c2ccc(C)o2)CC1
Percent Effect (30.3 µM, […]): 56.23%

COC(=O)c1sccc1CN1CCN(C(=O)c2ccc(C)o2)CC1
Percent Effect (30.3 µM, […]): 23.22%

O=C(c1ccc2[nH]c(=O)[nH]c2c1)N1CCC(Nc2cccnn2)CC1
Percent Effect (30 µM): -0.4678%

Oc1c(F)cc(CNc2cccc(-c3nnc[nH]3)c2)cc1F
Percent Effect (30.3 µM, […]): 16.51%

Oc1ccc(Br)c(CNc2cccc(-c3nnc[nH]3)c2)c1
Percent Effect (30.3 µM, […]): 51.72%

c1cc(NCc2ccsc2)cc(-c2nnc[nH]2)c1
Percent Effect (30.3 µM, […]): 34.15%

CN(CCO)C(=O)Nc1ccn(-c2cccc(C(F)(F)F)c2)n1
Percent Effect (30.3 µM, […]): 13.55%

Cc1nc2n(n1)CC(NCc1csc(-c3ccsc3)n1)CC2 (stereo not drawn)
Percent Effect (30 µM): 1.329%

O=C(NC[C@H]1OC[C@@H](NC2COC2)[C@@H]1O)c1cccs1
Percent Effect (30.3 µM, […]): 17.79%

Cc1ccc2c(c1)C(=O)NCC1(CCN(C(=O)c3ccccn3)CC1)O2
Percent Effect (30.3 µM, […]): 39.06%

Cc1ccc2c(c1)C(=O)NCC1(CCN(C(=O)c3cc(C)no3)CC1)O2
Percent Effect (30.3 µM, […]): 77.82%

Cc1ccc2c(c1)C(=O)NCC1(CCN(C(=O)c3ccnn3C)CC1)O2
Percent Effect (30.3 µM, […]): 23.56%

Cc1cccc(C)c1OC1CN(C(=O)C2CC(=O)N(C(C)(C)C)C2)C1 (stereo not drawn)
Percent Effect (30.3 µM, […]): 48.27%

CN1C(=O)C(c2ccccc2)CC12CCN(CCN)CC2 (stereo not drawn)
Percent Effect (30.3 µM, […]): 16.5%

CCc1cc(NCCCN(C)C2CCCC2)ncn1
Percent Effect (30.3 µM, […]): 22.72%

CCc1cc(NCCCOC2CCN(C)CC2)ncn1
Percent Effect (30.3 µM, […]): -6.301%

CCc1cc(NCCCOC2CCCC2)ncn1
Percent Effect (30.3 µM, […]): 51.18%

Cn1ccc(CN2CCC3(CCCN3CC3CC3)CC2)n1.O=C(O)C(F)(F)F.O=C(O)C(F)(F)F
Percent Effect (30.3 µM, […]): 41.38%

O=C(CC1CN(Cc2ccccc2)CCO1)NC1CCSCC1 (stereo not drawn)
Percent Effect (30.3 µM, […]): 18.94%

Cc1ccc(CC(=O)N(C)CC2(O)CCN(c3ccccn3)C2)s1 (stereo not drawn)
Percent Effect (30 µM, 30.03 µM): 24.75%

CC(=O)c1cnc(NCCN2CCCC(c3ccccc3)C2)nc1C (stereo not drawn)
Percent Effect (30.3 µM, […]): -39.73%

O=C(C1CCCOC1)N1CCN(CC(F)(F)F)c2ccccc21 (stereo not drawn)
Percent Effect (30.3 µM, […]): -20.84%

O=C(C1CCOC1)N1CCN(CC(F)(F)F)c2ccccc21 (stereo not drawn)
Percent Effect (30.3 µM, […]): 25.18%

O=C(C1COCCO1)N1CCN(CC(F)(F)F)c2ccccc21 (stereo not drawn)
Percent Effect (30.3 µM, […]): 56.8%

CC(C)(C)c1cc(CN2C[C@@H]3CC[C@H](C2)N(Cc2ccccn2)C3)n[nH]1
Percent Effect (30.3 µM, […]): 9.516%

CC(C)(C)c1cc(CN2C[C@H]3CC[C@@H]2CN(Cc2cscn2)C3)n[nH]1
Percent Effect (30.3 µM, […]): 99.99%

CC(C)Cc1cc(CN2C[C@H]3CC[C@@H]2CN(Cc2cscn2)C3)n[nH]1
Percent Effect (30.3 µM, […]): 2.738%

CCCc1n[nH]c(C2CN(C(=O)c3ccco3)CCO2)n1 (stereo not drawn)
Percent Effect (30 µM, 30.03 µM): 22.5%

Cc1nc2c(c(NCCCN3CCOCC3)n1)CCN(C)C2
Percent Effect (30.3 µM, […]): 22.12%

CCN(CC)CCCNc1nc(C)nc2c1CCN(C)C2.O=C(O)CC(O)(CC(=O)O)C(=O)O
Percent Effect (30.3 µM, […]): 53.93%

Cc1nc2c(c(NCCN3CCOCC3)n1)CCN(C)C2
Percent Effect (30.3 µM, […]): 32.47%

Cc1nccc([C@H]2C[C@@H]3CCN(C(=O)c4c(C)noc4C)C[C@H]3O2)n1
Percent Effect (30.3 µM, […]): 16.88%

Cc1ccccc1OCCSc1nnc(CC2CCS(=O)(=O)C2)n1C (stereo not drawn)
Percent Effect (30.3 µM, […]): 22.12%

COCc1cc(N2CCOC(c3ccc(Cl)c(Cl)c3)C2)ncn1 (stereo not drawn)
Percent Effect (30.3 µM, […]): 54.26%

COCc1cc(N2CCOC(c3ccc(F)cc3)C2)ncn1 (stereo not drawn)
Percent Effect (30.3 µM, […]): -18.01%

COCc1cc(N2CCOC(c3ccc(Cl)cc3)C2)ncn1 (stereo not drawn)
Percent Effect (30.3 µM, […]): 15.44%

COc1ccc(-c2nc(CN3CCCC(OC)C3)c(C)o2)c(F)c1 (stereo not drawn)
Percent Effect (30.3 µM, […]): 76%

CCCOC1CCCN(Cc2nc(-c3ccc(F)cc3F)oc2C)C1 (stereo not drawn)
Percent Effect (30.3 µM, […]): -16.44%

COCc1ncn(Cc2nc(-c3ccc(OC)cc3F)oc2C)n1
Percent Effect (30.3 µM, […]): -35.79%

COc1cccc(CN(C(=O)Nc2nncs2)C2CCC(O)CC2)c1 (stereo not drawn)
Percent Effect (30.3 µM, […]): 1.528%

O=C1NC2(CCN(C(=O)c3ccnnc3)CC2)CC1c1ccccc1 (stereo not drawn)
Percent Effect (30.3 µM, […]): 21.04%

CC(=O)c1ccccc1-c1nc(CC2CCN(C)CC2)no1
Percent Effect (30.3 µM, […]): 87.64%

CCCN1CCC(Cc2noc(-c3cc4cccnc4nc3C)n2)CC1
Percent Effect (30.3 µM, […]): 32.81%

CN1CCC(Cc2noc(-c3cccc4c3OCC4)n2)CC1
Percent Effect (30.3 µM, […]): 31.67%

COC(=O)c1cccc(-c2nc(CC3CCN(C)CC3)no2)c1
Percent Effect (30.3 µM, […]): 10.91%

CCCN1CCC(Cc2noc(-c3ncccc3C)n2)CC1
Percent Effect (30.3 µM, […]): 17.75%

CCCN1CCC(Cc2noc(-c3cccnc3OC)n2)CC1
Percent Effect (30.3 µM, […]): 57.42%

CSCc1noc(CNC(=O)C2CCN(C3CCCCC3)CC2)n1
Percent Effect (30.3 µM, […]): 24%

Cc1noc(C)c1CN(C)c1ncnc2ccccc12
Percent Effect (30.3 µM, […]): 12.67%

CC(Cn1cc(Br)cn1)C(=O)Nc1ccc(Cl)cn1 (stereo not drawn)
Percent Effect (30.3 µM, […]): -88.88%

CC(C)c1nc(C2CCCN(C(=O)CCn3cncn3)C2)no1 (stereo not drawn)
Percent Effect (30 µM): 13.68%

O=C(Cc1ccc(F)cc1)NCCNc1cc(N2CCCC2)ncn1
Percent Effect (30.3 µM, […]): -9.653%

CCN1CC(COC(=O)c2ccc(N(C)C)cc2F)CC1=O (stereo not drawn)
Percent Effect (30.3 µM, […]): 23.8%

CCN1CC(COC(=O)c2cc(Br)ccc2F)CC1=O (stereo not drawn)
Percent Effect (30.3 µM, […]): -7.569%

CCN1CC(COC(=O)c2ccc(Br)cc2F)CC1=O (stereo not drawn)
Percent Effect (30.3 µM, […]): 87.43%

COc1ccccc1CC(=O)N1CCCC1Cn1nc(C)cc1C (stereo not drawn)
Percent Effect (30.3 µM, […]): 13.95%

O=C1O[C@@H]2CN(Cc3cccc(O)c3)C[C@@H]2N1CCCN1CCOCC1
Percent Effect (30.3 µM, […]): 8.802%

CCOc1ccc(Cl)c(C(=O)NC)n1
Percent Effect (30 µM): 10.53%

O[C@@H]1C[C@@H](c2nc(-c3ccccc3)no2)N(CC2CCCCC2)C1
Percent Effect (30.3 µM, […]): 18.41%

COc1ccc(CN(C)C(=O)CSc2nnc(N)s2)c(OC)c1OC
Percent Effect (30.3 µM, […]): 28.05%

COc1ccnc(CN(C)C(=O)CSc2nnc(N)s2)c1
Percent Effect (30.3 µM, […]): 23.55%

CCn1ccc(CN(C)C(=O)CSc2nnc(N)s2)n1
Percent Effect (30.3 µM, […]): 54.38%

CC(C(=O)N1CCCCC1)N1CCN(c2ncc(Cl)cn2)CC1 (stereo not drawn)
Percent Effect (30.3 µM, […]): 6.463%

CS(=O)(=O)C1CCN(S(=O)(=O)c2ccc(F)c(F)c2)C1 (stereo not drawn)
Percent Effect (30.3 µM, […]): 54.9%

Cc1cc(S(=O)(=O)N2CCC(S(C)(=O)=O)C2)ccc1F (stereo not drawn)
Percent Effect (30.3 µM, […]): 24.83%

CS(=O)(=O)C1CCN(S(=O)(=O)c2ccc(F)c(F)c2)CC1
Percent Effect (30.3 µM, […]): -2.266%

O=C(NCc1ccccn1)N1CC=C(c2ccccc2)CC1
Percent Effect (30.3 µM, […]): 1.233%

Cc1nc(C2CCNCC2)cc(N2CCOc3ccccc3C2)n1
Percent Effect (30.3 µM, […]): 38.29%

CCN(C)CC(=O)N1CCC(c2cc(N3CCOCC3)nc(C)n2)CC1
Percent Effect (30.3 µM, […]): -5.475%

Cc1nc(N)nc(N2CCOc3ccc(CO)cc3C2)c1C
Percent Effect (30.3 µM, […]): -5.312%

Cc1nc(CCN)cc(N2CCC(O)(c3ccccc3)C2)n1 (stereo not drawn)
Percent Effect (30.3 µM, […]): 11.63%

Cc1nc(C2CCN(C)CC2)cc(N2CCOc3ccc(Cl)cc3C2)n1
Percent Effect (30.3 µM, […]): 85.22%

Cc1nc(CN)cc(N2CCC(O)(c3ccc(Cl)cc3)CC2)n1
Percent Effect (30.3 µM, […]): -13.57%

COc1ccc(C(=O)N2CCN(c3cc(CCN)nc(C)n3)CC2)cc1
Percent Effect (30.3 µM, […]): 0.4639%

Cc1nc(CCN)cc(N2CCOc3ccc(Cl)cc3C2)n1
Percent Effect (30.3 µM, […]): 63.66%

Cc1nc(CCN)cc(N2CCC(O)(c3ccc(Cl)cc3)CC2)n1
Percent Effect (30.3 µM, […]): 77.75%

COc1cc2nc(NCCNS(C)(=O)=O)cc(C)c2cc1OC
Percent Effect (30.3 µM, […]): -28.24%

O=C(O)C(F)(F)F.O=C(O)C(F)(F)F.c1csc(CN2CCCC3(COCCN(Cc4c[nH]nn4)C3)C2)c1 (stereo not drawn)
Percent Effect (30.3 µM, […]): 14.23%

Cc1ccccc1C1(C(=O)N2CCOC(C)C2)CCOCC1 (stereo not drawn)
Percent Effect (30.3 µM, […]): -3.571%

Cc1nc(CN(C)C2CCN(Cc3ccc(C(N)=O)cc3)C2)no1 (stereo not drawn)
Percent Effect (30 µM): 31.74%

Cc1cccc(S(=O)(=O)NC(=O)CN(C)Cc2ccccc2)c1
Percent Effect (30.3 µM, […]): 14.38%

Cc1ccccc1[C@@H]1CN(Cc2ccc(C(F)(F)F)nc2)C[C@H]1C(=O)O
Percent Effect (30.3 µM, […]): 13.27%

N#Cc1ccc(NC2CCN(Cc3ccccn3)CC2)c(F)c1
Percent Effect (30.3 µM, […]): -12.41%

Fc1ccc(OCCNC2CCN(Cc3ccncc3)CC2)c(F)c1
Percent Effect (30.3 µM, […]): 39.31%

Fc1ccc(OCCNC2CCN(Cc3ccccn3)CC2)c(F)c1
Percent Effect (30.3 µM, […]): 52.55%
